Each structure is given as a SMILES string. Whole data set: some 110,000 compounds, median “z-score” near -0.1, cut for the highest 2% near 2. The sample holds the highest values, similar compounds and a random draw of the others, so the mix is not that of the screen. The source made the active and inactive calls.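 How the source made its calls: active means z-score in the third read window above 3 or below -3; inactive means the rest.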

Metabotropic glutamate receptor 8 (Rattus norvegicus), sequence (P70579 whole entry, looked up): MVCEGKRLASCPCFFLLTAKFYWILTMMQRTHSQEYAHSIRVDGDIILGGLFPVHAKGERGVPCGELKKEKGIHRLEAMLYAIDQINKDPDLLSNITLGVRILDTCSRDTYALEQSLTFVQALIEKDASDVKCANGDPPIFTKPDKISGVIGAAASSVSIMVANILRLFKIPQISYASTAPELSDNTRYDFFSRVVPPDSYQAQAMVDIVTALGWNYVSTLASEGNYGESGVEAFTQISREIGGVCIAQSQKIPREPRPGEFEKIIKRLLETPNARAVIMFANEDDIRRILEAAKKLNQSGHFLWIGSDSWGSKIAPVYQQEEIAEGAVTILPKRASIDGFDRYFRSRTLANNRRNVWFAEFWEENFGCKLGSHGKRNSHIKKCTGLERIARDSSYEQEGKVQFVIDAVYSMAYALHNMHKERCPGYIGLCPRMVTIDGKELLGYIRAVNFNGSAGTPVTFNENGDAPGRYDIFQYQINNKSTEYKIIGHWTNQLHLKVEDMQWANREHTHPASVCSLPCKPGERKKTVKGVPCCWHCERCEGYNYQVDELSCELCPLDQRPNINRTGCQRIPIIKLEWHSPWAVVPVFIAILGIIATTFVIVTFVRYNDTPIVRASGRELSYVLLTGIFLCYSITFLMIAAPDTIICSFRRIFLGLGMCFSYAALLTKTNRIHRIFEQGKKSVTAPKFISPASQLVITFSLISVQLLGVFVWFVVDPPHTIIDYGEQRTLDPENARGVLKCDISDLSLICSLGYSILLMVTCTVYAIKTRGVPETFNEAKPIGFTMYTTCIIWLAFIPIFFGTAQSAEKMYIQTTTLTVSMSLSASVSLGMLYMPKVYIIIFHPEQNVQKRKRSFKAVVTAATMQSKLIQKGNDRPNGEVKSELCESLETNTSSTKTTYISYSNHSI

This test addresses Metabotropic glutamate receptor 8 (Rattus norvegicus) (UniProt P70579). In words: mGluR8 Gi/Go-coupled signaling modulation – cell-based, rat, thallium flux, HTS, primary screen (AID 488969). To be noted: HEK293 rat mGluR8, GIRK (G protein-gated inwardly rectifying potassium channel) thallium flux, FluoZin2; at 10 µM; stronger effect = higher value; submaximal glutamate (EC20) added with thallium.
On to `CCCc1[nH]nc2c1C(c1ccc(OCCN3CCOCC3)c(OCC)c1)C(C#N)=C(N)O2` (stereo unspecified), for which the z-score is -0.892. The same measure for `CCCn1c(SC(C(=O)Nc2cccc(OC)c2)c2ccccc2)nc2ccccc2c1=O` (stereo unspecified): -0.276; for `Cc1ccc(/C=C(\NC(=O)c2ccc(C)cc2)c2nc(=S)[nH][nH]2)cc1`: 0.31; for `CCCC(=O)OCC(=O)Nc1ccccc1Sc1ccccc1`: -0.604.

In the case of `Cc1cc(C)n(-c2ccc(C(=O)OCC(=O)Nc3ccc(Cl)cc3[N+](=O)[O-])cc2)n1`, the z-score was determined as -0.362.

In turn, `COc1ccc(C2Nc3ccccc3C(=O)N2Cc2ccco2)cc1COc1ccc(F)cc1` (stereo unspecified) gave a z-score of -0.406. The same measure for `COc1ccc(CCNC(=O)COc2ccc(S(=O)(=O)NCC(C)C)cc2Cl)cc1OC`: -0.464. Next, `O=C(OCC(=O)N1CCCCC1)c1cc(NS(=O)(=O)c2ccc(Cl)c([N+](=O)[O-])c2)ccc1O`: -0.652. The same measure for `CCN(CC)c1ccc(C(=O)NC(=S)N2CCN(Cc3ccc4c(c3)OCO4)CC2)cc1`: 10 (active); for `CCN(CC)CCn1c(=S)[nH]c2ncccc2c1=O`: 0.0629. With `Cc1nn(-c2ccccc2)c(C)c1/C=N/NC(=O)CSc1nnc(-c2ccccc2)n1-c1ccc(Cl)cc1`, the z-score is 0.0544. Consider `CCCC(=O)n1nc(-c2ccccc2)nc1N`, for which the z-score was 9.34 (active). Take `CCN(CC)CCCNC(=O)C1c2ccccc2Oc2ccccc21`: the z-score stood at 0.199.

The compound `CCCn1c(C)cc(=O)c2cc(NC(=O)c3cnccn3)ccc21` came in with a z-score of -0.106. In turn, `CCNc1ccc(S(=O)(=O)N(C)C)cc1NCC(=O)Nc1ccc(F)c(Cl)c1` returned a z-score of 0.204. Next, `NC(N)=N/N=C/c1ccc(OCc2ccccc2)cc1`: 0.177; `CC(C)N=c1scc(-c2cccs2)n1/N=C/c1ccc(O)c(O)c1O`: 4.07 (active). The same measure for `CCNC(=S)NNC(=O)c1cccn(Cc2ccc(Cl)cc2Cl)c1=O`: -0.0504; for `Nc1cc(=O)[nH]c(SCc2cccc(Cl)c2)n1`: -0.406. In turn, `Cc1ccc(NC(=O)C2CC(=O)OC23CCOC(C)(C)C3)cc1` (stereo unspecified) returned a z-score of -0.427. The same measure for `Cc1c(NC(=O)CSc2ccccn2)c(=O)n(-c2ccccc2)n1C`: -0.147. Next, `CCOc1cc(N2CCOCC2)c(OCC)cc1NC(=O)COC(=O)CCc1c[nH]c2ccccc12`: 8.03 (active); `CCOC(=O)N1CCC(NC(=O)c2cnn3c2NC(c2ccco2)CC3C(F)(F)F)CC1` (stereo unspecified): 4.33 (active). The same measure for `Cc1cccc(-n2c(-c3csc(C)c3C)n[nH]c2=S)c1`: 0.00757; for `CCN(CC(=O)Nc1ccc(OC)c(OC)c1)S(=O)(=O)c1ccc(C)cc1`: 0.404; for `COC(=O)c1sc(NC(=O)/C=C/c2ccc(C)o2)nc1C`: -0.15. As to `COc1cc(NC(=O)c2ccc(C)cc2)c(OC)cc1NC(=O)CN1CCOCC1`, the z-score turned out to be -0.672. The same measure for `CNC(=O)c1ccc(Oc2ccc(C(=O)NC)cc2)cc1`: -0.0105; for `C=CCn1c(SCC)nc(O)cc1=O`: -0.0583; for `Cc1ccc(Nc2nc(Oc3ccc(=O)[nH]n3)nc(N(C)C)n2)cc1`: -0.00557.

`C=CCn1c(N)c(C(=O)Nc2ccc(C)c(C)c2)c2nc3ccccc3nc21` gave a z-score of 0.661. Next, `Cc1cc(OCC(=O)NCC(C)C)cc(C)c1Br`: -0.137; `NS(=O)(=O)c1ccc(CCNC(=O)CSc2ccccc2)cc1`: 0.222. The same measure for `Cn1c(=O)oc2cc(S(=O)(=O)NCc3ccccc3)ccc21`: 0.611; for `O=C(CNC1CCCCCC1)Nc1ccccc1N1CCCCC1`: -0.23; for `COc1ccc(/C=N/NC(=O)CSc2nnc(C)n2-c2ccccc2)c(OC)c1OC`: -0.14. Next, `CCCCOc1ccc(-c2nc(=S)[nH][nH]2)cc1`: 0.294.

Consider `Cn1cccc1CNC1CCCCC1`, for which the z-score was determined as 0.335. Next, `Cc1ccc(OCCCNC2CCCC2)cc1`: -0.0441. The compound `COc1cccc(NS(=O)(=O)c2ccc(NC(C)=O)cc2)c1` gave a z-score of -0.261.

The compound `c1ccc(-c2oc3ncnc(NCCN4CCOCC4)c3c2-c2ccccc2)cc1` yielded a z-score of -0.115.

Take `Cc1cc(N2CCCCCC2)nc2ccccc12`: the z-score is -0.134. The same measure for `CCOC(=O)c1nnc2c(Br)c(-c3ccccc3)nn2c1C`: -0.554; for `O=C(CSc1nnc(NC(=O)C2CCC2)s1)Nc1ccc(N2CCOCC2)cc1`: -0.322; for `Cc1cc(C)n(-c2ccc(C)c(Cl)c2)n1`: -0.078. Next, `CCc1ccc(S(=O)(=O)NCCc2csc(-c3cccnc3)n2)s1`: -0.459. On to `O=C(c1ccccc1)N1CCCc2ccccc21`, for which the z-score is 3.33 (active). As for `CCOc1nc(-c2ccc(C)cc2)ccc1-c1noc(COC)n1`, the z-score is -0.156. Next, `CCOc1c2ccc(C(=O)NCc3ccc4c(c3)OCO4)cc2nn1CCOC`: -0.276. In turn, `Cc1ccc(NC(=O)N2CCC(C(=O)NCc3ccccc3)CC2)cc1` displayed a z-score of -0.545.

The compound `Cc1ccc(SCCCn2cncn2)cc1` registered a z-score of -0.0811. Next, `CSc1ccccc1NC(=O)Nc1ccccc1`: 0.531; `CS(=O)(=O)N(CC(=O)Nc1ccc(F)c(F)c1)c1cccc([N+](=O)[O-])c1`: 0.348. Next, `CCn1c(-c2cc(C3CC3)nc3ccccc23)n[nH]c1=S`: -0.258; `CN(Cc1ccc(-n2cccn2)cc1)C(=O)c1cnn2c1NC(c1ccco1)CC2C(F)(F)F` (stereo unspecified): -0.35; `CC(C)OCCCn1c(=S)[nH]c2cc3c(cc2c1=O)OCO3`: 6.19 (active).

The compound `O=C1[C@@H]2[C@H](C(=O)N1Cc1ccco1)[C@H]1C=C[C@@H]2C1` showed a z-score of -0.0939. On to `CCSc1nnc(NC(=O)c2cc(C)nc3ccccc23)s1`, for which the z-score is 0.31.

`COc1cc(C=O)c(Br)cc1OCc1ccc(C)cc1` registered a z-score of -0.101.

As to `O=C(Nc1nnc(-c2ccc3c(c2)CCCC3)o1)C1COc2ccccc2O1` (stereo unspecified), the z-score was 7.22 (active). Next, `c1ccc2c(Nc3nnc(-c4ccncc4)s3)cccc2c1`: 4.07 (active); `CCOc1ccc(S(=O)(=O)Nc2ccccc2C(=O)N/N=C/c2c(OC)ccc3ccccc23)cc1`: -0.58; `CCOc1ccc(-c2nnn(CC(=O)NCc3ccco3)n2)cc1`: 0.0502. `CCN(C(=O)C1CCN(S(=O)(=O)c2cccc3nonc23)CC1)c1ccccc1`: the z-score was -0.39. The same measure for `OC(COCC(F)(F)C(F)(F)C(F)(F)C(F)F)Cn1c2ccccc2c2ccccc21` (stereo unspecified): 0.164; for `C=C(C)CNC(=S)Nc1cccc2cnccc12`: 3.1 (active). Compound `N#C/C(=C/c1ccc(N2CCCC2)c([N+](=O)[O-])c1)c1nc2ccccc2[nH]1` showed a z-score of 0.0678.

With `O=C(CN1CCOCCOCCOCC1)Nc1ccccc1`, the z-score was 0.274.

`Cc1csc(NC(=O)Nc2cccc(Cl)c2)n1` came in with a z-score of 0.398. `COc1ccc(-c2nnc(SCC(=O)Nc3ccc4c(c3)OCCO4)n2N)cc1OC` came in with a z-score of -0.393. Next, `c1ccc2cc(CN3CCOCC3)ccc2c1`: 0.71. The same measure for `COc1ccc(CNC(=O)Cc2csc(Nc3nc(=S)[nH]c4ccccc34)n2)cc1`: 8.83 (active); for `COc1ccc(CNC(=O)CCCOc2cc(=O)n(C)c3ccccc23)cc1`: 0.0421; for `Cc1ccc(/C=N/Nc2nc(Cl)c(Cl)cc2Cl)s1`: 3.84 (active).

For the compound `CCOc1ccccc1NC(=O)Nc1cccc(C(C)=O)c1`, the z-score is 3.62 (active). On to `O=[N+]([O-])c1ccc(Cl)c(S(=O)(=O)N2CCCCCC2)c1`, for which the z-score was -0.0418. The same measure for `CSc1nc(N(C)C)nc(N2CC(=O)N(CCNS(=O)(=O)c3ccc(C)cc3)C2=N)n1`: -0.172. Next, `COC(=O)C1=NN(C(=O)c2ccc(Cl)cc2)C(O)(c2ccccc2)C1` (stereo unspecified): 11.5 (active); `CCN(CC)C(=O)C(Sc1ccccc1)c1ccccc1` (stereo unspecified): 0.926; `CCCCN1C(=S)SC(C)(C)C1/[N+]([O-])=C/c1cccnc1` (stereo unspecified): -0.00445. `COC(=O)C(C)Sc1nnc(-c2ccncc2)o1` (stereo unspecified) registered a z-score of -0.297.

Compound `CCOc1ccc(-n2c(SCc3nc(-c4ccc(C)cc4)no3)nnc2-c2ccncc2)cc1` registered a z-score of -0.127. Next, `CCOc1ccc(N(CC)S(=O)(=O)c2ccc3c(c2)n(C)c(=O)c(=O)n3C)cc1`: -0.239. Regarding `O=C1C2C3C=CC([C@@H]2C(=O)N1c1nccs1)C31CC1` (stereo partly specified), the z-score was -0.0608. Take `COc1ccccc1OCC(O)Cn1c(=N)n(Cc2ccccc2)c2ccccc21` (stereo unspecified): the z-score was 0.691.

`Cc1ccc(NC(=S)NNC(=O)C2CC2c2ccc(C)cc2)cc1` (stereo unspecified) displayed a z-score of 1.64. The same measure for `Cc1ccc2nc(NC(=O)c3ccc4ncsc4c3)sc2c1`: 0.195. Compound `Cc1cc(C(=O)N2CCC(Cc3ccccc3)CC2)ccc1[N+](=O)[O-]` showed a z-score of -0.573. The same measure for `CCc1nnc(NC(=O)C2CCCN2S(=O)(=O)c2ccc(F)cc2)s1` (stereo unspecified): 0.145; for `O=c1cc(-c2cccs2)oc2ccc(Cl)cc12`: -0.565; for `CCOC(=O)N1CCC(N2C(=O)c3ccccc3C2Nc2ccccc2C)CC1` (stereo unspecified): 2.74. The same measure for `CN1CCN(CCC(=O)Nc2ccc3c(c2)OCO3)CC1`: 0.213. In the case of `COc1cc(/C=C2/SC(=S)NC2=O)ccc1OS(=O)(=O)c1ccc(C)cc1`, the z-score is -2.12. Next, `CCOc1ccc(C2/C(=C(/O)c3ccccc3)C(=O)C(=O)N2CCCN(C)C)cc1OC` (stereo unspecified): 0.188. The same measure for `Cc1cc(C(=O)NCC(=O)OCC(=O)N(C(C)C)C(C)C)ccc1[N+](=O)[O-]`: -0.0582; for `Cc1nc(/N=C(\N)NC(=O)c2ccccc2)nc2ccccc12`: 2.8. Next, `Brc1ccc(C2=CC(c3cccs3)n3ncnc3N2)cc1` (stereo unspecified): -1.55.

With `CCOc1ccccc1NC(=O)c1ccc(F)c(S(=O)(=O)N2CCC3(CC2)OCCO3)c1`, the z-score was 2.77. Next, `Cc1ccc(Cn2ncc3c(NCCCN4CCOCC4)ncnc32)cc1`: -0.227. In turn, `Cc1ccc(-n2c(Cc3cccn3C)nnc2SCC(=O)N2CCN(c3ccccc3)CC2)cc1` came in with a z-score of -0.835.

As for `O=C(CSc1nc2ccccc2n1CC(=O)N1CCOCC1)N1CCCC1`, the z-score is 0.588. The same measure for `N#CCSCC(=O)Nc1ccc(Cl)cc1`: 0.285; for `C/C(=N\NC(=O)COc1ccc(C(C)(C)C)cc1)c1ccc(-n2ccnc2)cc1`: 0.123; for `OC(COCc1ccc2c(c1)OCO2)CN1CCN(Cc2ccccc2)CC1` (stereo unspecified): -0.00855. Next, `COc1cc2c(cc1Cl)/C(=C\CCN(C)C)c1ccccc1S2`: -0.852. The same measure for `CCCn1nc(C(=O)NCCN2CCOCC2)c2ccccc2c1=O`: 0.608; for `Cc1ccc(C2CC2C(=O)NN)cc1` (stereo unspecified): -0.033; for `COC(=O)c1ccc(C(=O)NC(=S)Nc2nc3c(s2)CC(C)CC3)cc1` (stereo unspecified): 0.17. On to `Cc1ccc(OCC(=O)N2N=C(C(F)(F)F)CC2(O)C(C)(C)C)cc1C` (stereo unspecified), for which the z-score is 3.56 (active). The same measure for `CC(C)CCn1c(Cl)nc2c1c(=O)n(C)c(=O)n2C`: 2.04.

As for `CN(C)CCCNCCNC(=O)/C=N\O`, the z-score was -0.494.

For the origin of these results see PubChem BioAssay AID488969 (Vanderbilt High Throughput Screening Facility, 2010).
